An excerpt weighted towards active compounds, which were near 11% of everything screened.
PNC assembly inh – blocks assembly of the perinucleolar compartment. PC3M PTB-GFP, PNC prevalence imaging, 16 h; hits give low values. activity change (PNC), negative = inhibition, % at 10 µM. hit rate 3.1% among 140,000. AID 2417;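 active = readout at or below -70, meaning at least 70% loss of cells showing the perinucleolar compartment, a nuclear body marking cancer cells; inconclusive = readout between -30 and a set limit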;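 note: plate controls were DMSO wells for no effect and camptothecin positive control wells for full effect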
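Compounds are pinned in duplicate onto adhered PC3M cells stably expressing GFP-tagged PTB and incubated 16 h at 37 C. Cells are then fixed, nuclei stained with Hoechst, and PNC-positive cells counted.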
JMJD2E inh – inhibitors of human JMJD2E histone demethylase | JMJD2E catalytic domain, FDH-coupled NADH fluorescence (FDH is formaldehyde dehydrogenase) | Potency, µM (doses to about 57.1 µM), inactives show top-dose activity change, negative = inhibition, most hits filed as inhibitors | hit rate 1.6% among 230,000;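 note: potency is the fitted concentration of half-maximal effect; 0% = wells with enzyme and -100% = buffer wells without enzyme; nearly all actives have a fitted effect of over 50% in size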
ALDH1A1 inh – blocks purified human ALDH1A1 activity; hit rate 7.3% among 220,000; Purified ALDH1A1, NADH fluorescence, propionaldehyde substrate; Potency, µM (doses to about 75.3 µM), for the others: at the highest dose activity, negative = inhibition, most hits filed as inhibitors;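 note: potency is the fitted concentration of half-maximal effect; plate controls were no enzyme wells and a reference inhibitor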
Target sequence (P00352 whole entry, looked up): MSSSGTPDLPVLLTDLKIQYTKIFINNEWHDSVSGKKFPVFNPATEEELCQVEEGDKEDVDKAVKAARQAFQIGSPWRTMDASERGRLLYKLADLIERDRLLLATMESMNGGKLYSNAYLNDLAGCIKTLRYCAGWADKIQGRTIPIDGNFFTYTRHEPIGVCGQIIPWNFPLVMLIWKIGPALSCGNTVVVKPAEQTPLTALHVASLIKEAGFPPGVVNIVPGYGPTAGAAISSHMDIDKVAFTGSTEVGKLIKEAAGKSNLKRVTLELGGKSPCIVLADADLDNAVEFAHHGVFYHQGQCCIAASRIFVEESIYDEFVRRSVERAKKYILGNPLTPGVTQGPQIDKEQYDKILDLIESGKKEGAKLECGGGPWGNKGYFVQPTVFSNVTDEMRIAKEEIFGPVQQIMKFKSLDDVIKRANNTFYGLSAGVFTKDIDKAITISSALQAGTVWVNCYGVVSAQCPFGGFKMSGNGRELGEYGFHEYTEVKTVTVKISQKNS
HPGD block – blocks human HPGD enzyme activity | AID 894 | purified HPGD, NADH fluorescence kinetic, PGE2 substrate | Potency, µM, inactives show at the top dose activity change, negative = inhibition, most hits filed as inhibitors | hit rate 4.3% among 150,000 | P15428; note: potency is the fitted concentration of half-maximal effect
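20 nM HPGD preincubated 15 min at room temperature with compound in 50 mM Tris-HCl pH 8, 0.01% Tween 20. Started with 1 mM NAD+ and 30 uM prostaglandin E2; NADH fluorescence (360/450 nm) read 5 times over 30-s intervals, last minus first.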
Starred values were filed as active, the others as inactive; ? = inconclusive; · = no result given; [ ] = remark or other dose. Unless noted, calls come from the whole dose curve; as a rule, active = well fitted inhibition curve with a large enough effect (not every such curve was filed as active); inconclusive = small, poorly fitted or top-dose-only effect, or another doubt; inactive = no such curve, though single readings can be large or run the other way. Unless noted, % is set by controls: 0 for no effect and ±100 for the full control effect.

SMILES	PNC assembly inh	JMJD2E inh	ALDH1A1 inh	HPGD block
CN(C)c1ccc(N=c2sc3ccccc3n2C)cc1	28	-12%	2µM*	-28%
CC(C)CN(CC(C)C)S(=O)(=O)N1CCC(C(=O)NCc2ccco2)CC1	·	2%	11%	·
Cc1ccccc1C1C(C#N)=C2NC(=O)c3c(sc4c3CCCCC4)N2C2=C1C(=O)CC(C)(C)C2 (stereo unspecified)	32	6%	4%	-2%
Cc1cc([N+](=O)[O-])cc2c1NC(=O)C2(O)N1CCCCCC1 (stereo unspecified)	62	-8%	22µM*	-11%
COCCc1ccc(OCC(O)CNC(C)C)cc1 (stereo unspecified)	-91*	-2%	2%	-11%
O=C(COc1ccc(/C=N/NC(=O)c2ccccc2)cc1)Nc1ccc([N+](=O)[O-])cc1	13	5%	6%	-17%
Cc1cc(C)c(NC(=O)/C=C\C(=O)O)c([N+](=O)[O-])c1	5	-4%	10µM*	22µM*
CN(C)C(=O)c1ccc(NC(=O)c2cncc(Br)c2)cc1	-100*	6%	6%	-25%
CC(Oc1ccccc1F)C(=O)Nc1ccc2ccccc2c1 (stereo unspecified)	-87*	8%	1%	-21%
O=C(c1cc(C(F)(F)F)cc(C(F)(F)F)c1)N1CCC2(CC1)CCN(c1ccccc1)CC2	·	·	0%	-5%
CCC1=NC(c2ccc(OC)cc2OC)N(O)C1(C)C (stereo unspecified)	13	-26%	8.9µM*	-11%
Cn1c(Cn2nnc3ccccc32)nnc1SCC(=O)N1CCc2ccccc21	?	-6%	28µM*	-9%
CCCCCCCCc1nc(=S)[nH][nH]1	-6	0%	13µM*	16µM*
O=S(=O)(CCSc1nc2ccccc2s1)c1nc2ccccc2s1	-29	-3%	0.1µM*	-18%
Nc1c(C(=O)N2CCOCC2)sc(=S)n1-c1ccccc1	40	-5%	8.9µM*	11µM*
Cc1ccc(S(=O)(=O)Nc2nc3ccc(S(=O)(=O)N4CCCC4)cc3s2)cc1	12	-4%	0.16µM*	13µM*
O=C(CCS(=O)(=O)c1cccc2nsnc12)NC1CCCCC1	42	-1%	?	28µM*
C[C@@H](CN(C)C)CN1c2ccccc2CCc2ccccc21	·	-11%[25.5 µM]	8%[20.9 µM]	-4%
COCC(C)NC(=O)c1ccc(N(C)C)cc1 (stereo unspecified)	-4	-3%	8.9µM*	22µM*
C/C(=N\Nc1nc(C)c(C)s1)c1ccc([N+](=O)[O-])cc1	·	1%	13µM*	·
Cc1ccc(Nc2nnc(SCC(=O)NCCN3C(=O)CSC3=O)s2)cc1C	?	-5%	18µM*	·
Cc1cc(NC(=O)CSc2nc3c(sc4ccccc43)c(=O)n2CCCN2CCOCC2)n[nH]1	-83*	?	5%	-9%
CC(=O)C1=C(C)NC(SCc2cccc3ccccc23)=C(C#N)C1c1ccco1 (stereo unspecified)	6	?	?	?
CCOC(=O)CCc1c(C(=O)OCC)[nH]c(CC)c1C(=O)OCc1ccccc1	·	2%	·	·
N#Cc1c(N2C(=O)C3C4C=CC(C4)C3C2=O)sc2c1CCC2 (stereo unspecified)	11	-4%	18µM*	-12%
SMILES	PNC assembly inh	JMJD2E inh	ALDH1A1 inh	HPGD block
CC1(C)CC(=O)C(=Cc2cn(CCC#N)nc2-c2ccc(F)cc2)C(=O)C1	?	0%	-1%	20µM*
O=C(O)c1cccc(CN2C(=O)SC(Nc3ccccc3)C2=O)c1 (stereo unspecified)	-5	-1%	7.1µM*	-10%
Cc1ccc(NS(=O)(=O)c2ccc(Cl)c(NC(=S)NC(=O)C3CCCCC3)c2)cc1Cl	24	-3%	?	-15%
CCC(=O)OC1(C)C(=O)C=C2C=C(CCCNC(=O)OC(C)(C)C)OC=C2C1=O (stereo unspecified)	·	-13%	1%	-8%
CCOC(=O)C1C(C(=O)OC)=C(CC(C)C)c2ccccc2N1S(=O)(=O)C(F)(F)F (stereo unspecified)	·	·	2%	-8%
N#Cc1c(Cl)nsc1NN	·	-25%	22µM*	·
C=CCNc1sc(C(=O)c2cccs2)c(N)c1C#N	-119*	4%	?	-7%
c1ccc2[nH]c(SN3CCOCC3)nc2c1	6	5%	0.79µM*	11µM*
COC(=O)C1(C(=O)OC)C[C@H]2CON=C2[C@H]1c1ccccc1	·	1%	3%	-9%
CCCCNC(=O)Cc1c(O)c2ccccc2[nH]c1=O	-112*	?	?	-25%
CCC(=O)c1ccc2c(c1)OCCO2	·	-5%	·	·
CCc1nnc(NC(=O)c2ccc(Cl)c(S(=O)(=O)N3CCc4ccccc4C3)c2)s1	-1	-6%	-1%	-11%
CCOC(=O)c1ccc(S(=O)(=O)Nc2cc(C(=O)O)ccc2Cl)cc1	·	?	3.2µM*	·
COc1ccc(OC)c(NC(=O)CSc2nnc(-c3ccco3)n2-c2ccc(C(=O)O)cc2)c1	?	-4%	25µM*	?
CN(C)CCN(C(=O)c1ccc(N2C(=O)CCC2=O)cc1)c1nc2cc3c(cc2s1)OCCO3	·	-20%	28µM*	·
Cc1ccccc1-n1nnnc1SCc1ncc(-c2ccccc2)o1	-23	2%	10µM*	-18%
COc1ccccc1NC(=O)c1ccc(-n2cccn2)c([N+](=O)[O-])c1	·	-7%	25µM*	·
CCOC(=O)/C(=N/Nc1ccccc1)Sc1nnc(CCc2ccccc2)n1-c1ccccc1	-134*	-1%	0%	-22%
CCN(C(=O)COC(=O)c1cccc(-n2cnnn2)c1)C1CCCCC1	·	0%	-13%	·
COc1cc(C2c3c(oc4ccccc4c3=O)C(=O)N2Cc2ccncc2)ccc1O (stereo unspecified)	-8	-12%	25µM*	-12%
S=c1[nH]nc(Nc2ccc(Cl)cc2)s1	·	-5%	·	·
O=C(c1ccco1)N1CCN(C(c2cccs2)c2nnnn2C2CCCC2)CC1 (stereo unspecified)	5	-6%	?	1%
N#CC(c1ccc(Cl)cc1)c1ncc(C(F)(F)F)cc1Cl (stereo unspecified)	10	0%	6%	-8%
CCC(COC)NCc1cn(-c2ccc(OC)cc2)nc1-c1cccc(F)c1 (stereo unspecified)	·	-7%	?	·
COc1ccccc1NC(=O)CCC(=O)OCc1ccc(Cl)cc1	·	-8%	15%	·
SMILES	PNC assembly inh	JMJD2E inh	ALDH1A1 inh	HPGD block
CC1(C)C(=O)NC2=C1C(=O)C(=O)c1ccccc12	·	?	28µM*	-11%
C[C@@](N)(C(=O)O)c1ccc(S(=O)(=O)O)cc1	·	-1%	-5%	-2%
C/C(=N\Nc1ncc(Cl)cc1Cl)c1ccc(C#N)cc1	·	?	9%	·
O=C(O)CNC(=O)c1ccc([N+](=O)[O-])cc1	·	·	1%	-9%
COc1ccc(Oc2ncc3nc(CCc4ccccc4)c(=O)n(C4CC4)c3n2)cc1	·	·	?	-27%
O=C(CNC(=O)c1ccccc1C(=O)O)c1ccccc1	22	-6%	25µM*	-6%
O=c1cc(N2CCc3ccccc32)[nH]c(=O)n1-c1ccc(Br)cc1	-14	?	?	28µM*
NNc1nc2ccc(F)cc2s1	24	?	?	-13%
CN(C)S(=O)(=O)c1cccc(NC(=S)N2CCc3ccccc32)c1	·	-7%	18µM*	·

High-throughput results: PubChem BioAssay, National Center for Advancing Translational Sciences (NCATS)
